Vaccinia mCherry – qHTS for Stage-Specific Inhibitors of Vaccinia Orthopoxvirus: mCherry Reporter Primary qHTS | Vaccinia virus mCherry reporter infection, fluorescence | Potency, µM (series often up to 36.5 µM), usual class: inhibitors | 0.63% of 310,000 active; calls by dose curve; tested in A549 cells; note: nearly all actives have a fitted effect of over 35% in size
VACV Venus inh – qHTS for Stage-Specific Inhibitors of Vaccinia Orthopoxvirus: Venus Reporter Primary qHTS; Potency, µM (doses to about 36.5 µM), actives largely listed as inhibitors; Vaccinia virus Venus reporter expression, fluorescence; 0.46% of 330,000 active; calls by dose curve; tested in A549 cells; note: nearly all actives have a fitted effect of over 30% in size
Marburg entry inh – qHTS for inhibitors of binding or entry into cells for Marburg Virus; Marburg virus pseudotyped entry inhibition, cell reporter; Potency, µM (titrated, usually from 37.8 µM), most hits filed as inhibitors; 1.8% of 300,000 active; calls by dose curve; tested in HEK293 cells
LASV entry inh – qHTS for Inhibitors of binding or entry into cells for Lassa Virus. Lassa virus pseudotype entry inhibition, cell reporter. Potency, µM (titrated, usually from 37.9 µM), most hits filed as inhibitors. 1.2% of 300,000 active. AID 540256, 2011; calls by dose curve; tested in HEK293 cells; note: nearly all actives have a fitted effect of over 50% in size
HCV inh – qHTS Assay for Inhibitors of Hepatitis C Virus (HCV) | Potency, µM (series often up to 41.8 µM), usual class: inhibitors | AID 651820, 2012 | 3.4% of 340,000 active | Huh7.5.1 HCVcc-Cre infection, luciferase reporter, 44 h; active = well fitted inhibition curve with a large enough effect; inconclusive = small, poorly fitted or top-dose-only effect, or another doubt; inactive = no such curve, though single readings can be large or run the other way
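Luciferase read-out (15 sec integration) after a 15 min room-temperature substrate step quantifies HCVcc-Cre infection. Cells, 1,000 per well, had compound added 4 h post-plating, then virus at ~0.5 moi, and were cultured 44 h.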
Each line names hits and unclear results; the compound was inactive in the other large screens. Compounds with a hit are over-represented: about 4.6% of the library has one in this group of screens.

CCOc1ccccc1NC(=O)c1cnn2c(C(F)F)cc(-c3ccccc3)nc12	Vaccinia mCherry inconclusive, Marburg entry inh inconclusive (no result: HCV inh)
COc1cc(NC(=O)C2CC(c3cccc(OC)c3OC)=NO2)cc(OC)c1OC (stereo not drawn)	Marburg entry inh inconclusive, LASV entry inh inconclusive, HCV inh 1.1µM (no result: Vaccinia mCherry, VACV Venus inh)
Cc1ccn2c(-c3csc(NCc4ccccc4)n3)c(C)nc2c1	VACV Venus inh inconclusive, Marburg entry inh inconclusive, LASV entry inh inconclusive, HCV inh 10µM (no result: Vaccinia mCherry)
CC(C)CN(CC(C)C)c1ccc(/C=C/c2nc3ccccc3s2)cc1	none (no result: Marburg entry inh, LASV entry inh, HCV inh)
CCN(CC)CC(C)(C)C(=O)/C=C/c1ccc(/C=C/C(=O)C(C)(C)CN(CC)CC)cc1	Vaccinia mCherry inconclusive, VACV Venus inh 11µM, Marburg entry inh 1.4µM, LASV entry inh 3.5µM, HCV inh 2.2µM
COCCCNC(=O)CCCn1c(=O)c2cccn2c2ccccc21	none (no result: Marburg entry inh, HCV inh)
COc1ccc2oc(/C=C/N(C)C)c(C(=O)c3ccc(Cl)cc3)c2c1	Marburg entry inh 21µM, LASV entry inh inconclusive, HCV inh inconclusive (no result: Vaccinia mCherry, VACV Venus inh)
COc1ccc(CNS(=O)(=O)c2ccc3c(c2)CC(C)N3C(=O)C2CC2)cc1 (stereo not drawn)	Marburg entry inh inconclusive, HCV inh 22µM
COc1ccc(OC)c(-c2cc(C(=O)Nc3cc(C)n(Cc4ccc(Cl)cc4)n3)no2)c1	Marburg entry inh inconclusive, HCV inh 11.2µM (no result: Vaccinia mCherry, VACV Venus inh)
CCOC(=O)N1CCc2c(sc3c2C(=O)NC(c2ccc(N(C)C)cc2)N3)C1 (stereo not drawn)	Marburg entry inh inconclusive, LASV entry inh inconclusive (no result: HCV inh)
O=C(Nc1ccccc1N1CCN(C(=O)c2ccccc2)CC1)c1ccc([N+](=O)[O-])o1	Vaccinia mCherry 11µM, VACV Venus inh inconclusive, Marburg entry inh inconclusive, HCV inh inconclusive
S=C(NCC1CCCO1)N1CCN(c2ccccc2)CC1 (stereo not drawn)	Marburg entry inh inconclusive
Cc1nc2ccccc2n1Cc1ccccc1Br	Marburg entry inh inconclusive, HCV inh inconclusive
COC(=O)[C@@H]1CC[C@H](C)[C@@H](c2ccc(C)cc2)N1C(=O)c1ccc(C=NOC[C@@H](O)COCc2ccco2)cc1	Marburg entry inh inconclusive (no result: Vaccinia mCherry, VACV Venus inh, HCV inh)
O=C(O)/C=C/c1cnn(-c2ccccc2)c1	Marburg entry inh inconclusive, LASV entry inh 2.8µM
Nc1cc(=O)[nH]c(SCC(=O)N2CCC(Cc3ccccc3)CC2)n1	HCV inh 14µM (no result: Vaccinia mCherry, VACV Venus inh, Marburg entry inh, LASV entry inh)
CCCCOc1ccc(CSC(=N)N)cc1Cl	Marburg entry inh inconclusive, HCV inh inconclusive
O=C(CSc1nc(CCC2CCCC2)nc2ccccc12)NCc1ccc2c(c1)OCO2	Marburg entry inh 13µM, LASV entry inh inconclusive, HCV inh inconclusive
CCc1cc(=O)oc2cc(C)c(CN3CCC[C@@H](C)C3)c(O)c12	none (no result: Vaccinia mCherry, VACV Venus inh, LASV entry inh, HCV inh)
COc1ccc(/C=C/C(=O)NC(=S)Nc2cc3oc4ccccc4c3cc2OC)cc1	none
COc1ccc2nc(NC(=O)C3CCN(S(=O)(=O)c4cccnc4)CC3)sc2c1	Vaccinia mCherry inconclusive, VACV Venus inh inconclusive, HCV inh inconclusive (no result: LASV entry inh)
Cc1ccc(C2(c3ccc(C)cc3)CC2C(=O)Nc2ccc([N+](=O)[O-])cc2O)cc1 (stereo not drawn)	VACV Venus inh inconclusive, Marburg entry inh inconclusive, LASV entry inh 13µM, HCV inh 3.5µM
O=S(=O)(C/C(=C/CO)S(=O)(=O)c1ccccc1)c1ccccc1	Marburg entry inh 1.83µM, LASV entry inh inconclusive, HCV inh 10µM (no result: Vaccinia mCherry, VACV Venus inh)
O=C(c1ccccc1)C(CN1CCCC1)c1ccccc1 (stereo not drawn)	Vaccinia mCherry inconclusive, VACV Venus inh 16µM, Marburg entry inh 7.1µM, LASV entry inh 7.9µM, HCV inh inconclusive
COc1ccc(OC)c(-c2ccnc(-n3ncc(C(=O)N(C)CCO)c3C3CC3)n2)c1	none (no result: Marburg entry inh, LASV entry inh, HCV inh)
Cc1ncc(CO)c(/C=N/NC(=S)Nc2ccc(Cl)c(Cl)c2)c1O	HCV inh 14µM (no result: Marburg entry inh, LASV entry inh)
O=[N+]([O-])/C(C(=C(Cl)Cl)N1CCOCC1)=C1\NCCO1	Vaccinia mCherry 16µM, VACV Venus inh 10µM
CCCCCOc1ccc(Br)cc1CSC(=N)N	Vaccinia mCherry inconclusive, VACV Venus inh 11µM, HCV inh 7.9µM (no result: Marburg entry inh, LASV entry inh)
O=C(CN1Cc2ccccc2OC(c2ccsc2)C1)N1CCN(Cc2ccc3c(c2)OCO3)CC1 (stereo not drawn)	none (no result: Marburg entry inh, LASV entry inh, HCV inh)
CCOCCOC(=O)c1[nH]c2c(c1C)C(=O)CC(c1ccc(N(C)C)cc1)C2 (stereo not drawn)	Vaccinia mCherry inconclusive, HCV inh inconclusive (no result: Marburg entry inh, LASV entry inh)

High-throughput results as filed in PubChem BioAssay.
